Measurements as given in PubChem BioAssay (Tox21).
Inconclusive results are not listed. Calls of active or inactive are those of the source. Calls come from the whole dose curve; as a rule, active = well fitted curve in the direction sought with a large enough effect in the repeat runs; inconclusive = weak or mixed curves; inactive = no such curve, though single readings can be large; an effect the other way counts as inactive or inconclusive.

Assays:
[1] = biological target: Cytochrome P450 2C19 (Homo sapiens) (UniProt P33261); experiment: Cytochrome P450 Family 2 Subfamily C Member 19 (CYP2C19) small molecule antagonists: luciferase reporter qHTS assay (AID 1671197); note: nearly all actives have a fitted effect of over 65% in size; note: potency is the fitted concentration of half-maximal effect; for activity change, negative = inhibition: series mostly up to about 120 µM
Chain of Cytochrome P450 2C19 (Homo sapiens) (P33261 whole entry, looked up): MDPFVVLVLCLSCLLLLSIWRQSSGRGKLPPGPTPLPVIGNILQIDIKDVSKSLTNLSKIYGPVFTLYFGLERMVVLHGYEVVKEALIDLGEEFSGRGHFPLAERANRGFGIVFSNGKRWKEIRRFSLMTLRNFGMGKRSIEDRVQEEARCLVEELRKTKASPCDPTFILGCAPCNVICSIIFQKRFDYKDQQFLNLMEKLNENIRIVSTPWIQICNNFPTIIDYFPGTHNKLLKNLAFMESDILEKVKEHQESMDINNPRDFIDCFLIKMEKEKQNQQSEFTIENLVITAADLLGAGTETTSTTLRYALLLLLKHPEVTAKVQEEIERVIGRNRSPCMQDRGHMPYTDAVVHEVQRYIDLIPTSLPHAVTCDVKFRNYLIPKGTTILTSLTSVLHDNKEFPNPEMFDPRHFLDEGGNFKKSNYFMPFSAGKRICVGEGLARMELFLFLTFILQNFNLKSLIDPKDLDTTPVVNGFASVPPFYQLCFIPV
Summary of the method: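 Light output is proportional to CYP2C19 activity: proluciferin substrate is converted to luciferin, then detected by a luciferin detection reagent that also stops the 1 h, 37C NADPH-driven reaction. Ketoconazole serves as positive control.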

[2] = biological target: Cytochrome P450 2C9 (Homo sapiens) (UniProt P11712); experiment: Cytochrome P450 Family 2 Subfamily C Member 9 (CYP2C9) small molecule antagonists: luciferase reporter qHTS assay (AID 1671198); note: nearly all actives have a fitted effect of over 50% in size; note: potency is the fitted concentration of half-maximal effect; for activity change, negative = inhibition: series mostly up to about 120 µM
Chain of Cytochrome P450 2C9 (Homo sapiens) (P11712 whole entry, looked up): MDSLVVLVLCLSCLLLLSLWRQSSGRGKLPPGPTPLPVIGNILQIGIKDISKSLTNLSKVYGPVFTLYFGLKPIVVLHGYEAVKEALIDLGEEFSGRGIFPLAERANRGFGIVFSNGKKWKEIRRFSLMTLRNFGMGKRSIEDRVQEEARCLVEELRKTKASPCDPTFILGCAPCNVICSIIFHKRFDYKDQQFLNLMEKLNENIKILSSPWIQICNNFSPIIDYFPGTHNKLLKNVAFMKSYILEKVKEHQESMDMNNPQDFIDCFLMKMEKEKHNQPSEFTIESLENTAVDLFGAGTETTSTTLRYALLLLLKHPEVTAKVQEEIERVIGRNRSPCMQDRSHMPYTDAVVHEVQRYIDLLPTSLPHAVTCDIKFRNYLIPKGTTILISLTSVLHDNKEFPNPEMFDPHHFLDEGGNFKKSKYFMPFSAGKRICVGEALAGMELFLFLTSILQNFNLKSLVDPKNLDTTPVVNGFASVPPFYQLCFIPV
Summary of the method: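 Enzyme-substrate mix preincubated with compound 10 min at room temperature; reaction started with NADPH regeneration solution, 1 h 37C. Luminescent luciferin product read after 20 min detection reagent.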

[3] = biological target: Cytochrome P450 1A2 (Homo sapiens) (UniProt P05177); experiment: Cytochrome P450 Family 1 Subfamily A Member 2 (CYP1A2) small molecule antagonists: luciferase reporter qHTS assay (AID 1671199); note: series mostly up to about 120 µM; nearly all actives have a fitted effect of over 50% in size
Chain of Cytochrome P450 1A2 (Homo sapiens) (P05177 whole entry, looked up): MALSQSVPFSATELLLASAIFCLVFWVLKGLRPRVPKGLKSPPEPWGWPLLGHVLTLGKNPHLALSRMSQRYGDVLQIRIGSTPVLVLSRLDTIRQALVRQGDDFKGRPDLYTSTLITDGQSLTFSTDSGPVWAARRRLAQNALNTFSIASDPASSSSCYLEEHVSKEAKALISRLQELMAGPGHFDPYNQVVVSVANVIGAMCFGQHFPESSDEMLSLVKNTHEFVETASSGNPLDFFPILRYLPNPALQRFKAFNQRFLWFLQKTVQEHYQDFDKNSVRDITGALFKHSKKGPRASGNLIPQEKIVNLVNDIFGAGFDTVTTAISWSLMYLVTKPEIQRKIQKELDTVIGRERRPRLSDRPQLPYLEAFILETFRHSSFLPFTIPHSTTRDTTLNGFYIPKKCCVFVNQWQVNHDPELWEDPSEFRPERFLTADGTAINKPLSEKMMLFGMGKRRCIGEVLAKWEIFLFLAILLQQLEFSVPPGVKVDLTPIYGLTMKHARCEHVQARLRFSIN
Summary of the method: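 Luminescence from luciferin formed by CYP1A2 from a proluciferin substrate, read 20 min after detection reagent. Compound was pre-incubated 10 min with enzyme-substrate, and reaction started with NADPH regeneration solution for 1 h at room temperature; furafylline control.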

[4] = biological target: Voltage-gated inwardly rectifying potassium channel KCNH2 (Homo sapiens) (UniProt Q12809); experiment: Human Ether-a-go-go-Related Gene (hERG) channel small molecule antagonists: fluorescence cell-based qHTS assay (AID 1671200);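 note: hERG-expressing U2OS cells given a thallium stimulus after FluxOR II dye loading; series mostly up to about 77 µM; nearly all actives have a fitted effect of over 50% in size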
Chain of Voltage-gated inwardly rectifying potassium channel KCNH2 (Homo sapiens) (Q12809 whole entry, looked up): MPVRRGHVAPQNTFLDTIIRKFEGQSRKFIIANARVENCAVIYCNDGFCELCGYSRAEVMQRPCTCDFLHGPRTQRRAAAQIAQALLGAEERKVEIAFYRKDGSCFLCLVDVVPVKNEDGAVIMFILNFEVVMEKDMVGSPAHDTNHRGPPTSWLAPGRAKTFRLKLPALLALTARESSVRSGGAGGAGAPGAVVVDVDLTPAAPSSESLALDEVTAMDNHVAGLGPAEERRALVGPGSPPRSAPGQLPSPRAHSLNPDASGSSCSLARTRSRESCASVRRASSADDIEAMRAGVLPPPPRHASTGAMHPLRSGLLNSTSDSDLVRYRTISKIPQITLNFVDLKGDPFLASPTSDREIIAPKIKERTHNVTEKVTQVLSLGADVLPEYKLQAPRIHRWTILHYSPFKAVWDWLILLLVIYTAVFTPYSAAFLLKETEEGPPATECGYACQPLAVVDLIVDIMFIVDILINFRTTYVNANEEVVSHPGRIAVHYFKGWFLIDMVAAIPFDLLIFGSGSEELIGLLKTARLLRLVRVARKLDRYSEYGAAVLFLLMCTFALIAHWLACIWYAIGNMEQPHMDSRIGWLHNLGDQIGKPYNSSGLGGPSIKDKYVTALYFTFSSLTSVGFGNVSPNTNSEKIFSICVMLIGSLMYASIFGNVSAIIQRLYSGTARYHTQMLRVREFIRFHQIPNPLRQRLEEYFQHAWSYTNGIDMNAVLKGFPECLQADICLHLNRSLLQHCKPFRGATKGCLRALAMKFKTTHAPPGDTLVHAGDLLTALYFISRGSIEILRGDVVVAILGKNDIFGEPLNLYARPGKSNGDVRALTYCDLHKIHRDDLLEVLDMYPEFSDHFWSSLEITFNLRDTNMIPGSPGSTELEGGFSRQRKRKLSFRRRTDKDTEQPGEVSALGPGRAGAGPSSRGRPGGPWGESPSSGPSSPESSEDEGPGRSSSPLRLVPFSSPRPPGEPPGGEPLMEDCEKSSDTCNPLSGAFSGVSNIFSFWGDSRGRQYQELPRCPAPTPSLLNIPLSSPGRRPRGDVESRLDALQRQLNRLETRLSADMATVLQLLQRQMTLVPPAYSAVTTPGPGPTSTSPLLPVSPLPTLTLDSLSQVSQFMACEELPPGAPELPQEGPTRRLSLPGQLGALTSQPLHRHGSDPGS
Summary of the method: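 Channel function was assessed by thallium flux. Cells seeded the previous day and kept at 37 C took up FluxOR II dye over 1 h in the dark at room temperature, then sat another 10 min before stimulation.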

[5] = biological target: Cytochrome P450 3A4 (Homo sapiens) (UniProt P08684); experiment: Cytochrome P450 Family 3 Subfamily A Member 4 (CYP3A4) small molecule antagonists: luciferase reporter qHTS assay (AID 1671201); note: nearly all actives have a fitted effect of over 50% in size; note: potency is the fitted concentration of half-maximal effect; for activity change, negative = inhibition: series mostly up to about 120 µM
Chain of Cytochrome P450 3A4 (Homo sapiens) (P08684 whole entry, looked up): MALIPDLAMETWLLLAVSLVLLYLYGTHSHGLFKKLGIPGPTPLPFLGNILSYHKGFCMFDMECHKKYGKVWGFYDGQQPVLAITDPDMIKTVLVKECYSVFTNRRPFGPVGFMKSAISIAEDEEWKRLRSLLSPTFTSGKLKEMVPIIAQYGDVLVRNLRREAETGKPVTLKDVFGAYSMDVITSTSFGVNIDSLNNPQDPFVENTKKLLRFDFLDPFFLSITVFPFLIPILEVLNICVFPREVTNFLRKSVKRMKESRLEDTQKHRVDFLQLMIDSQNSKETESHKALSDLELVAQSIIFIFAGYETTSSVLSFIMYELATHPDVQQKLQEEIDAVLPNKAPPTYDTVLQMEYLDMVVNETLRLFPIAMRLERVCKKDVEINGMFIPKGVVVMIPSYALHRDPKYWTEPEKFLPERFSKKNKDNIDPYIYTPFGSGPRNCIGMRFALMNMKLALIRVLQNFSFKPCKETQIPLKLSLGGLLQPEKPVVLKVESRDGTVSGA
Summary of the method: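 Compounds in DMSO were pin-transferred onto CYP3A4 enzyme-substrate mix and held 10 min at room temperature. NADPH regenerating solution started the reaction for 1 h; luciferin detection reagent stopped it, and luminescence was read after 20 min.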
% is set by controls: 0 for no effect and ±100 for the full control effect.

CC[N+](CC)(CC(=O)Nc1c(C)cccc1C)Cc1ccccc1 (tested in a mixture with another compound)
active: Potency [1] 52.3 µM

CCCCCCC#CC(=O)OC
inactive: Potency [1] | Potency [2]

C=C[Si](OC(C)=O)(OC(C)=O)OC(C)=O
active: Potency [5] 39.9 µM
inactive: Potency [1] | Potency [2] | Potency [3] | Potency [4]

O=C(c1ccccc1)C1(O)CCCCC1
active: Potency [1] 11.2 µM | Potency [2] 35.6 µM
inactive: Potency [4] | Potency [5]

CC/C=C\CCOC(C)OCC (configuration not stated)
inactive: Potency [1] | Potency [2] | Potency [4] | Potency [5]

CO[Si](C)(OC)c1ccccc1
active: Potency [1] 7.1 µM | Potency [2] 35.6 µM | Potency [5] 25.2 µM
inactive: Potency [4]

C=CN1CCCCCC1=O
inactive: Potency [1] | Potency [2] | Potency [4] | Potency [5]

CCCO[Si](OCCC)(OCCC)OCCC
inactive: Potency [1] | Potency [2] | Potency [4] | Potency [5]

C[N+]12CCC(CC1)C(OC(=O)C(O)(c1ccccc1)c1ccccc1)C2 (configuration not stated)
inactive: Potency [1] | Potency [2] | Potency [5]

Cc1nc2ccc(CN(C)c3ccc(C(=O)N[C@@H](CCC(=O)O)C(=O)O)s3)cc2c(=O)[nH]1
inactive: Potency [1] | Potency [2] | Potency [4] | Potency [5]

CC(=O)N1C[C@H](O)C[C@H]1C(=O)O
inactive: Potency [1] | Potency [2] | Potency [4] | Potency [5]

CCOCC(C)O (configuration not stated)
inactive: Potency [1] | Potency [2] | Potency [4] | Potency [5]

Cc1ncc(COP(=O)(O)O)c(C=O)c1O
inactive: Potency [1] | Potency [2] | Potency [4] | Potency [5]

O=C(CO)[C@@H](O)[C@H](O)[C@@H](O)CO
inactive: Potency [1] | Potency [2] | Potency [4] | Potency [5]

CCCCCCCCCCCCSC
inactive: Potency [1] | Potency [2] | Potency [4] | Potency [5]

NC(CCC(=O)O)C(=O)O (configuration not stated)
inactive: Potency [1] | Potency [2] | Potency [4] | Potency [5]

CN(C)CCCN(C)CCCN(C)C
inactive: Potency [1] | Potency [2] | Potency [4] | Potency [5]

Nc1c2c(nc3c1CCC3)CCCC2
inactive: Potency [1] | Potency [2] | Potency [4] | Potency [5]

CC(C)C(=O)OC(=O)C(C)C
inactive: Potency [1] | Potency [2] | Potency [4] | Potency [5]

OCCc1ccccn1
inactive: Potency [1] | Potency [2] | Potency [5]

C[N+](C)(C)CCCCCCCCCC[N+](C)(C)C
inactive: Potency [1] | Potency [2] | Potency [4] | Potency [5]

C[C@H]1[C@H](NC(=O)/C(=N/OC(C)(C)C(=O)O)c2csc(N)n2)C(=O)N1S(=O)(=O)O (stereo in doubt)
inactive: Potency [1] | Potency [2] | Potency [4] | Potency [5]

COC(=O)Nc1ccc(Cl)c(Cl)c1
inactive: Potency [4] | Potency [5]
active: Potency [1] 17.7 µM | Potency [2] 70.6 µM

CCCCOCCOC(=O)CCCCCCCCC(=O)OCCOCCCC
active: Potency [1] 31.7 µM | Potency [2] 35.6 µM
inactive: Potency [4] | Potency [5]

CC1(C)OC[C@@H](COC(=O)CCc2ccc(OC[C@@H](O)CNCCNC(=O)N3CCOCC3)cc2)O1
inactive: Potency [1] | Potency [2] | Potency [4] | Potency [5]

CCCCN(CCC(=O)OCC)C(C)=O
inactive: Potency [2] | Potency [4] | Potency [5]
active: Potency [1] 35.6 µM

O=C(CO)[C@@H](O)[C@H](O)[C@H](O)CO
inactive: Potency [1] | Potency [2] | Potency [4] | Potency [5]

CCOC(=O)c1ccccc1
inactive: Potency [1] | Potency [2] | Potency [4] | Potency [5]

CN(C)C(=O)Oc1ccc[n+](C)c1
inactive: Potency [1] | Potency [2] | Potency [4] | Potency [5]

C[N+]1(C)CCCC(OC(=O)C(O)(c2ccccc2)c2ccccc2)C1 (configuration not stated)
inactive: Potency [1] | Potency [2] | Potency [5]

CC[N+](CC)(CC)CCOc1cccc(OCC[N+](CC)(CC)CC)c1OCC[N+](CC)(CC)CC
inactive: Potency [1] | Potency [2] | Potency [4] | Potency [5]

CCOC(=O)COC(=O)c1ccccc1C(=O)OCC
active: Potency [1] 20 µM | Potency [2] 31.7 µM
inactive: Potency [4] | Potency [5]

CC(C)CCCO
inactive: Potency [1] | Potency [2] | Potency [4] | Potency [5]

C=CC(C)(CCC=C(C)C)OC(=O)CC (configuration not stated)
active: Potency [1] 35.6 µM | Potency [2] 31.7 µM | Potency [5] 28.3 µM
inactive: Potency [4]

CC(CO)(CO)[N+](=O)[O-]
inactive: Potency [1] | Potency [2] | Potency [4] | Potency [5]

CCCCc1ccc2c(n1)[C@@H](c1ccc(OC)cc1C[C@H](C)C(=O)O)[C@H](C(=O)O)[C@H]2c1ccc2c(c1)OCO2
active: Potency [2] 35.6 µM
inactive: Potency [1] | Potency [5]

Cc1cc(C)c(N=Nc2c(O)c(S(=O)(=O)O)cc3cc(S(=O)(=O)O)ccc23)cc1C
inactive: activity change, negative = inhibition [1] 9.38% [at 10.5 µM] | activity change, negative = inhibition [2] 1.8% [at 10.5 µM] | activity change, negative = inhibition [5] 1.68% [at 10.5 µM]

O=CN(CCO)CCO
inactive: Potency [1] | Potency [2] | Potency [4] | Potency [5]

CN1C(C)(C)CC(O)CC1(C)C
inactive: Potency [1] | Potency [2] | Potency [4] | Potency [5]
